# Experimental data as given in PubChem BioAssay (EPA / NIEHS).
# Calls of active or inactive are those of the source. The calls were made as follows: active = hit-call score of the fitted dose curve at least 0.9, where 1 is the maximum; inactive = score below 0.9.
# How the values were obtained:
# Details in all cases: mRNA level, 48 h; actives raise or lower the signal
# [1] = read-out: ABC Transporter (ABCB11), ABCB11 (gene 8647); test: LTEA_HepaRG_ABCB11: Life Technologies and Expression Analysis (LTEA) Assay for ABC Transporter (ABCB11) using HepaRG (AID 2283463)
# In short: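 Using HepaRG cultures held in 0.5% DMSO, chemicals were tested at half-log dilutions from 100 uM for 48 h. Induction or suppression of ABCB11 mRNA, normalized to ACTB, GAPDH and POLR2A, was fitted bidirectionally against vehicle.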
# [2] = read-out: ABC Transporter (ABCC2), ABCC2 (gene 1244); test: LTEA_HepaRG_ABCC2: Life Technologies and Expression Analysis (LTEA) Assay for ABC Transporter (ABCC2) using HepaRG (AID 2283464)
# In short: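 HepaRG cells were plated 48 h, switched to serum-free induction medium, then exposed in duplicate for 48 h to 8 concentrations (top 100 uM, half-log steps, 0.5% DMSO). ABCC2 mRNA was measured by qRT-PCR normalized to ACTB/GAPDH/POLR2A; bidirectional fitting versus DMSO.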
# [3] = read-out: Broad substrate specificity ATP-binding cassette transporter ABCG2 (Homo sapiens) (UniProt Q9UNQ0); test: LTEA_HepaRG_ABCG2: Life Technologies and Expression Analysis (LTEA) Assay for ABC Transporter (ABCG2) using HepaRG (AID 2283465)
# In short: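 Gene expression of ABCG2 in HepaRG liver cells is quantified by qRT-PCR following 48 h exposure across an eight-point series topping at 100 uM. Values come from bidirectional fitting relative to DMSO vehicle.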
# [4] = read-out: ATP-citrate lyase (ACLY), ACLY (gene 47); test: LTEA_HepaRG_ACLY: Life Technologies and Expression Analysis (LTEA) Assay for ATP-citrate lyase (ACLY) using HepaRG (AID 2283466)
# In short: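 ACLY expression changes in human HepaRG liver cells are quantified by qRT-PCR after 48 h exposure to test chemicals (maximum 100 uM, half-log steps). Values are fitted in both directions relative to 0.5% DMSO vehicle.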
# [5] = read-out: Peroxisomal acyl-coenzyme A oxidase 1 (ACOX1) gene, ACOX1 (gene 51); test: LTEA_HepaRG_ACOX1: Life Technologies and Expression Analysis (LTEA) Assay for Peroxisomal acyl-coenzyme A oxidase 1 (ACOX1) gene using HepaRG (AID 2283467)
# In short: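 Human HepaRG hepatic cultures, 48 h treatment with test chemicals up to 100 uM. ACOX1 expression read by qRT-PCR relative to 0.5% DMSO vehicle.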
# [6] = read-out: Alkaline Phosphatase, Placental (ALPP) gene, ALPP (gene 250); test: LTEA_HepaRG_ALPP: Life Technologies and Expression Analysis (LTEA) Assay for Alkaline Phosphatase, Placental (ALPP) gene using HepaRG (AID 2283468)
# In short: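 Differentiated human HepaRG cells were plated and cultured 48 h, then exposed in duplicate for 48 h in serum-free induction medium to eight half-log concentrations from 100 uM in 0.5% DMSO. ALPP mRNA was measured by TaqMan qRT-PCR, normalized to ACTB, GAPDH, POLR2A.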
# [7] = read-out: Bcl-2 (BAD) gene, BAD (gene 572); test: LTEA_HepaRG_BAD: Life Technologies and Expression Analysis (LTEA) Assay for Bcl-2 (BAD) gene using HepaRG (AID 2283469)
# In short: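 Activity values reflect up- or down-regulation of BAD mRNA in human HepaRG hepatic cells treated 48 h in serum-free medium, with eight-point half-log dosing capped at 100 uM and 0.5% DMSO vehicle.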
# [8] = read-out: Bcl-2 (BAX) gene, BAX (gene 581); test: LTEA_HepaRG_BAX: Life Technologies and Expression Analysis (LTEA) Assay for Bcl-2 (BAX) gene using HepaRG (AID 2283470)
# In short: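 qRT-PCR read-out of BAX mRNA, normalized to three housekeeping genes, after 48 h chemical exposure of human HepaRG cells in serum-free induction medium; eight-point half-log series, top 100 uM, 0.5% DMSO vehicle; bidirectional fit versus DMSO.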
# [9] = read-out: adenosine kinase (ADK) gene, ADK (gene 132); test: LTEA_HepaRG_ADK: Life Technologies and Expression Analysis (LTEA) Assay for adenosine kinase (ADK) gene using HepaRG (AID 2283471)
# In short: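 Differentiated HepaRG cells dosed 48 h in serum-free induction medium, 0.5% DMSO vehicle, eight half-log concentrations from 100 uM, in duplicate. ADK mRNA by TaqMan qRT-PCR normalised to ACTB, GAPDH, POLR2A; bidirectional fit versus DMSO.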
# [10] = read-out: Alpha-fetoprotein (AFP) gene, AFP (gene 174); test: LTEA_HepaRG_AFP: Life Technologies and Expression Analysis (LTEA) Assay for Alpha-fetoprotein (AFP) gene using HepaRG (AID 2283472)
# In short: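 qRT-PCR (Fluidigm TaqMan) readout of AFP transcript, normalized to three housekeeping genes, fitted bidirectionally against 0.5% DMSO baseline. HepaRG cells received chemicals for 48 h in serum-free induction medium, top concentration 100 uM, half-log steps.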
# BCL2L11 (gene 10018) = test: LTEA_HepaRG_BCL2L11: Life Technologies and Expression Analysis (LTEA) Assay for Bcl-2 (BCL2L11) gene using HepaRG (AID 2283473)
# In short: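 Differentiated human HepaRG cells in serum-free induction medium were exposed in duplicate for 48 h to eight concentrations (top 100 uM, half-log steps, 0.5% DMSO). BCL2L11 mRNA was quantified by TaqMan qRT-PCR, normalized to ACTB/GAPDH/POLR2A, bidirectional fit versus DMSO.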
# [11] = read-out: Apolipoprotein A-V (APOA5) gene, APOA5 (gene 116519); test: LTEA_HepaRG_APOA5: Life Technologies and Expression Analysis (LTEA) Assay for Apolipoprotein A-V (APOA5) gene using HepaRG (AID 2283474)
# In short: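 Differentiated human HepaRG cells were exposed in duplicate for 48 h to eight half-log concentrations from 100 uM in 0.5% DMSO. APOA5 mRNA was quantified by TaqMan qRT-PCR, normalized to ACTB, GAPDH and POLR2A, and fitted bidirectionally against DMSO.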
# [12] = read-out: Apoptosis regulator Bcl-2 (Homo sapiens) (UniProt P10415); test: LTEA_HepaRG_BCL2: Life Technologies and Expression Analysis (LTEA) Assay for Bcl-2 gene using HepaRG (AID 2283475)
# In short: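 qRT-PCR read-out (Fluidigm TaqMan) of BCL2 transcript, normalised to three housekeeping genes, after 48 h chemical exposure of HepaRG cells; 8-point half-log series, top 100 uM, 0.5% DMSO vehicle. Gain or loss of signal fitted relative to DMSO baseline.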
# [13] = read-out: Bcl-2 (BID) gene, BID (gene 637); test: LTEA_HepaRG_BID: Life Technologies and Expression Analysis (LTEA) Assay for Bcl-2 (BID) gene using HepaRG (AID 2283476)
# In short: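 HepaRG, 48 h exposure, 8-pt half-log series, top 100 uM, 0.5% DMSO vehicle, duplicates. Readout: BID mRNA by TaqMan qRT-PCR; housekeeping-normalized; bidirectional curve fit vs DMSO baseline.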
# Caspase-3 (Homo sapiens) = Caspase-3 (Homo sapiens) (UniProt P42574); test: LTEA_HepaRG_CASP3: Life Technologies and Expression Analysis (LTEA) Assay for cysteine-aspartic acid protease (CASP3) using HepaRG (AID 2283477)
# In short: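 Differentiated human HepaRG cells in serum-free induction medium were exposed 48 h to 8-point half-log concentrations from 100 uM (0.5% DMSO vehicle). CASP3 mRNA was measured by qRT-PCR, normalised to ACTB, GAPDH and POLR2A, with bidirectional fitting against DMSO.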
# [14] = read-out: Cytochrome P450 (CYP24A1), CYP24A1 (gene 1591); test: LTEA_HepaRG_CYP24A1: Life Technologies and Expression Analysis (LTEA) Assay for Cytochrome P450 (CYP24A1) using HepaRG (AID 2283478)
# In short: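 Differentiated HepaRG cells, pre-cultured 48 h, were exposed in duplicate for 48 h in serum-free induction medium to 8 half-log concentrations (top 100 uM, 0.5% DMSO). CYP24A1 mRNA was quantified by TaqMan qRT-PCR, normalized to ACTB/GAPDH/POLR2A, fitted bidirectionally versus DMSO.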
# [15] = read-out: Cytochrome P450 (CYP1A2), CYP1A2 (gene 1544); test: LTEA_HepaRG_CYP1A2: Life Technologies and Expression Analysis (LTEA) Assay for Cytochrome P450 (CYP1A2) using HepaRG (AID 2283479)
# In short: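 Differentiated human HepaRG cells in serum-free induction medium were exposed in duplicate for 48 h to 8-point half-log concentrations up to 100 uM in 0.5% DMSO. CYP1A2 mRNA measured by qRT-PCR, normalized to ACTB, GAPDH, POLR2A; bidirectional fit vs DMSO.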
# [16] = read-out: cysteine-aspartic acid protease (CASP8), CASP8 (gene 841); test: LTEA_HepaRG_CASP8: Life Technologies and Expression Analysis (LTEA) Assay for cysteine-aspartic acid protease (CASP8) using HepaRG (AID 2283480)
# In short: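 Concentration-response in duplicate up to 100 uM (half-log steps, 0.5% DMSO) on differentiated HepaRG cultures for 48 h. Expression change of CASP8 mRNA is determined by TaqMan qRT-PCR with housekeeping-gene normalization.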
# [17] = read-out: Cytochrome P450 (CYP2B6), CYP2B6 (gene 1555); test: LTEA_HepaRG_CYP2B6: Life Technologies and Expression Analysis (LTEA) Assay for Cytochrome P450 (CYP2B6) using HepaRG (AID 2283481)
# In short: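 Differentiated HepaRG cells, serum-free induction medium, exposed 48 h in duplicate to 8-point half-log concentrations from 100 uM in 0.5% DMSO. CYP2B6 mRNA by qRT-PCR, normalized to ACTB, GAPDH, POLR2A; bidirectional fit versus DMSO.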
# [18] = read-out: Cytochrome P450 2C19 (Homo sapiens) (UniProt P33261); test: LTEA_HepaRG_CYP2C19: Life Technologies and Expression Analysis (LTEA) Assay for CYP2C19 using HepaRG (AID 2283482)
# In short: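 Differentiated human HepaRG cells were exposed for 48 h in serum-free induction medium to 8 concentrations (top 100 uM, half-log steps, 0.5% DMSO). CYP2C19 mRNA was measured by qRT-PCR, normalized to ACTB/GAPDH/POLR2A, and fitted bidirectionally against DMSO.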
# Sequence of Broad substrate specificity ATP-binding cassette transporter ABCG2 (Homo sapiens) (Q9UNQ0 whole entry, looked up): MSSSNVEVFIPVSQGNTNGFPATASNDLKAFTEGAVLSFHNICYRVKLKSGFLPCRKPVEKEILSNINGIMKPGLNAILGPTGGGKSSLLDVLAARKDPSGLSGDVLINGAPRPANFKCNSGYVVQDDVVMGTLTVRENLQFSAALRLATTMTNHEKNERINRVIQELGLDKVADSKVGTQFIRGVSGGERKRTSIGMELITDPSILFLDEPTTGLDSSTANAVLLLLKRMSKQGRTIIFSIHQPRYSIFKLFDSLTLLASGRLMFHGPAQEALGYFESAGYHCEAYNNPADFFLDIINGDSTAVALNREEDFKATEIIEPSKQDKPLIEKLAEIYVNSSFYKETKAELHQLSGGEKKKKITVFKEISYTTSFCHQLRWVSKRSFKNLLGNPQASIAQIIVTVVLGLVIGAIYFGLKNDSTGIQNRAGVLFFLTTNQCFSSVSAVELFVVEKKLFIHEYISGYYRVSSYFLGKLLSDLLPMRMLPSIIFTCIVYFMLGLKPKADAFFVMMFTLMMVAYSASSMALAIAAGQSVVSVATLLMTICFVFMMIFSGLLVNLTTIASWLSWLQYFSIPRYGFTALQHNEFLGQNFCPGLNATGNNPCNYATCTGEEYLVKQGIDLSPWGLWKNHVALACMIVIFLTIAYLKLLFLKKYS
# Sequence of Apoptosis regulator Bcl-2 (Homo sapiens) (P10415 whole entry, looked up): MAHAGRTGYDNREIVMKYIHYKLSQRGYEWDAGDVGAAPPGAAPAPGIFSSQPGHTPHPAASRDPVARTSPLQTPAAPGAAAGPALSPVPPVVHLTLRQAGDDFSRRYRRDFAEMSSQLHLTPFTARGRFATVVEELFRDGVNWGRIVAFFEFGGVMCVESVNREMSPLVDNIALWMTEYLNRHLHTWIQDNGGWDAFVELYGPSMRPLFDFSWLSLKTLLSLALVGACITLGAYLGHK
# Sequence of Caspase-3 (Homo sapiens) (P42574 whole entry, looked up): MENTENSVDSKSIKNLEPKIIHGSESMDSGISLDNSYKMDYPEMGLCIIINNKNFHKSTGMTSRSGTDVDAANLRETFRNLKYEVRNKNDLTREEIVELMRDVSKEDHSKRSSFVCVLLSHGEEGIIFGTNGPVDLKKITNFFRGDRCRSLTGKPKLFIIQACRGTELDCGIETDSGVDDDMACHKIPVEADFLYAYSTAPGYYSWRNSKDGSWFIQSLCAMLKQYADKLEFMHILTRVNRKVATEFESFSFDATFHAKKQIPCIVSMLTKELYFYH
# Sequence of Cytochrome P450 2C19 (Homo sapiens) (P33261 whole entry, looked up): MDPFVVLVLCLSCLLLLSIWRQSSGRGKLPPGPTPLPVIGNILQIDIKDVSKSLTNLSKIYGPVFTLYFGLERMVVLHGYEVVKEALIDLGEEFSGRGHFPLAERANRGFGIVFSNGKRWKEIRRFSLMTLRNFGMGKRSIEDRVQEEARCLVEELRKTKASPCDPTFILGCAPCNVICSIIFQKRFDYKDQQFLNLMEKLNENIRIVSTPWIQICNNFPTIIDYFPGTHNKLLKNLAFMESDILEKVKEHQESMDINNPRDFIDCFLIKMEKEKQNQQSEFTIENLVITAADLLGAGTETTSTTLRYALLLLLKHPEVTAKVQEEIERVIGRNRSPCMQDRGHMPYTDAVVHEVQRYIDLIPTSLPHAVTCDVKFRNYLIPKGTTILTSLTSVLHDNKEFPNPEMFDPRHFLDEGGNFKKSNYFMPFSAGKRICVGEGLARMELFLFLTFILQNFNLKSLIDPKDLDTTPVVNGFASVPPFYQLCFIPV
structure (smiles),measurement,setting,value
CCC(=O)Nc1ccc(Cl)c(Cl)c1,outcome,[1],inactive
same,AC50,[2],50 µM (active)
same,outcome,[3],inactive
same,outcome,[4],inactive
same,outcome,[5],inactive
same,AC50,[6],50 µM (active)
same,outcome,[7],inactive
same,outcome,[8],inactive
same,outcome,[9],inactive
same,outcome,[10],inactive
same,outcome,BCL2L11 (gene 10018),inactive
same,outcome,[11],inactive
same,outcome,[12],inactive
same,outcome,[13],inactive
same,outcome,Caspase-3 (Homo sapiens),inactive
same,outcome,[14],inactive
same,AC50,[15],33 µM (active)
same,outcome,[16],inactive
same,AC50,[17],12.6 µM (active)
same,AC50,[18],32.7 µM (active)
CC(C)N(C(=O)SCC(Cl)=C(Cl)Cl)C(C)C,outcome,[1],inactive
same,outcome,[2],inactive
same,outcome,[3],inactive
same,outcome,[4],inactive
same,outcome,[5],inactive
same,outcome,[6],inactive
same,outcome,[7],inactive
same,outcome,[8],inactive
same,outcome,[9],inactive
same,outcome,[10],inactive
same,outcome,BCL2L11 (gene 10018),inactive
same,outcome,[11],inactive
same,outcome,[12],inactive
same,outcome,[13],inactive
same,outcome,Caspase-3 (Homo sapiens),inactive
same,outcome,[14],inactive
same,AC50,[15],73.5 µM (active)
same,outcome,[17],inactive
CCOP(=S)(OCC)Oc1ccc([N+](=O)[O-])cc1,outcome,[1],inactive
same,outcome,[2],inactive
same,outcome,[3],inactive
same,outcome,[4],inactive
same,outcome,[5],inactive
same,outcome,[6],inactive
same,outcome,[7],inactive
same,outcome,[8],inactive
same,outcome,[9],inactive
same,AC50,[10],2.4 µM (active)
same,outcome,BCL2L11 (gene 10018),inactive
same,outcome,[11],inactive
same,outcome,[12],inactive
same,outcome,[13],inactive
same,outcome,Caspase-3 (Homo sapiens),inactive
same,outcome,[14],inactive
same,AC50,[15],15.1 µM (active)
same,outcome,[16],inactive
same,AC50,[17],0.636 µM (active)
